Assay results reported in the supplement of paper PMC11417369.
± gives the standard deviation of the averaged measurements. Whole data set: some 25,000 sequences, median “ln(normalized median fluorescence intensity)” near 8.9, cut for the highest 2% near 10. The full list was thinned out, with the highest values kept by preference.

System: PfAP2-LT AP2 domain (GST-tagged)
Test: gcPBM binding intensity (ln(normalized median fluorescence intensity)); higher = stronger DNA binding
Outline: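 Binding intensity is the highest Masliner-normalised natural-log median intensity over replicate spots in either probe orientation. To obtain it, GST-tagged P. falciparum DNA-binding domains made in E. coli were incubated for 1 h on an Agilent 4 × 180k array of primer-extended double-stranded 36-bp intergenic genomic probes plus negative controls. Detection used Alexa488 anti-GST antibody with scanning at 488 nm.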

Sequence | gcPBM binding intensity (ln)
AGGATATGCAGACACACACACATATATATATATATA [CACACA_site2201] | 10.3 ± 0.23
ATTGTATAAAAATGTACATGCAATAAATTTAGTTCT [TGCATGCA_site675] | 8.77 ± 0.42
TACATATACATATACACACACACACCCAAATAAATA [CACACA_site1344] | 10.04 ± 0.05
AAAAAAGAAAAAAGGACACACATAAATATACTCACG [CACACA_site2904] | 9.16 ± 0.48
GTAAAAAAAGAGCACACACACAAAAACACCCACAAA [CACACA_site1292] | 10.3 ± 0.23
TATACGCATATATAAACACACAAAAAAAAAAAAAAA [CACACA_site2026] | 8.86 ± 0.48
TATTAATTATATTTATGTACATAATCATATTATTAT [XGTACX_site7938] | 8.94 ± 0.44
TTTTTTTAAAAAAAGGGTACATATATATATTTTTCT [XGTACX_site1066] | 8.43 ± 0.49
TATATTATAAATTAATGTACGTAATTTTTTTTTTTT [XGTACX_site2500] | 8.38 ± 0.48
TTATATTAAACAAACACACACATATATATATATATA [CACACA_site2382] | 9.54 ± 0.49
TACAGACATACATACACACATACATATATATATATA [CACACA_site1940] | 9.82 ± 0.34
AAAAAAAAAAAAGAAACACACACATATATATATATA [CACACA_site8525] | 9.94 ± 0.3
AAAAAAAAAAAAAACACACACACAAATACAAATACA [CACACA_site414] | 9.9 ± 0.36
GTATAATAGAAACACACACACACACCCAAAAAAAAA [CACACA_site2010] | 10.3 ± 0.39
AAAAAAAAAAAAAAAACACACACATATATATATATA [CACACA_site8571] | 9.72 ± 0.29
GCATAAATCAAACACACACACATATATATATATATA [CACACA_site2422] | 10.3 ± 0.15
TACACAAGAAAATTCACACACACACCCATATATATA [CACACA_site3879] | 10.12 ± 0.092
TACTTCATTCATTTTACACACATATAAACCCTTTTA [CACACA_site3229] | 9.15 ± 0.47
AAGTAAAAAAATAGCACACACACAAAAACACCCACA [CACACA_site1291] | 9.92 ± 0.16
ACCATATAAATAAACACACACACACGGATATAAATA [CACACA_site7157] | 10.1 ± 0.2
AAAAAAAAAAGACACACACACACACGGACACATACA [CACACA_site7363] | 10.3 ± 0.13
AATAACCACAGACACACACACATATAAATATAAATA [CACACA_site7631] | 10 ± 0.46
CACACGCACAGACACACACACACATATAAATATGTA [CACACA_site6300] | 9.89 ± 0.37

Sequence | gcPBM binding intensity (ln)
AAGTAATACAACACGCACATATATATATATATATAT [GTGCAC_negctrl_site89] | 10.3 ± 0.25
ATAAAGCACACCGACACACACATATTTATATTTATA [CACACA_site6620] | 9.68 ± 0.43
AAATTATAATTAGGAACACACATATATATATATATA [CACACA_site3098] | 9.78 ± 0.29
ATATATAAAATTATATGTACATATATAATATATATA [XGTACX_site529] | 8.77 ± 0.39
AAAAAAATATATATATATATATATATATATATATAT [TGCATGCA_negctrl_site7] | 9.605 ± 0.064
CACGCGCACGAACACACACACACACGCATATAAATA [CACACA_site7103] | 9.86 ± 0.33
CACTAAAAGAAACACACACACACACCCATATATATA [CACACA_site4151] | 10.2 ± 0.23
GACATATTCCCCCCCACACACACACCCACATACATA [CACACA_site2302] | 11.1 ± 0.18
TTTCTAATTTATATCACACACATATATAAATAGTAA [CACACA_site6156] | 8.72 ± 0.42
CTGATATATAGATGTAGTACATAAAAATGACGAATT [XGTACX_site5612] | 8.99 ± 0.47
ACACATAAATGTATATATATATAAATATATGTATGT [CACACA_negctrl_site1532] | 9.12 ± 0.33
AAAATGAACTCACGAGCACACACACCCATATATATA [CACACA_site8247] | 9.72 ± 0.25
TTTATACATACATTCGTGCACATACGTATAACATAT | 9.07 ± 0.37
AAAAAATTATATAATAATAGAACTATACATTTTATT [GTGCAC_negctrl_site645] | 8.44 ± 0.47
ATTTCAAATTAATTTACACACTTCATACTAAAAGAC [CACACA_site3176] | 8.71 ± 0.4
AATACACCCAGACACACACACAAAAAAAAAAAAAAA [CACACA_site513] | 9.53 ± 0.61
AAAAAAACAACATGCACACGCACACCCAAAAAAAGC [CACACA_site72] | 9.84 ± 0.32
CAATAATATATATATTGTACATTTTTTTTTATTATT [XGTACX_site3149] | 8.7 ± 0.38
ATATTATAGTTATGAACATGCAAACATTACGAAATA [TGCATGCA_site54] | 8.76 ± 0.5
ATAATATTGTGGTATACACACCTTACAAAAAGGTAC [CACACA_site5582] | 8.96 ± 0.42
AGTAATTTAAGGAATACACACAAGAAAAAAATAAGA [CACACA_site6177] | 9.13 ± 0.61
TGCAAGGAAAAACACACACACACATAAATGTATATA [CACACA_site751] | 9.79 ± 0.25
